Source: paper PMC12136788
Residue numbers refer to the chain shown, from its start. In all, about 24,000 sequences were measured (“enrichment r”: median about 0.99, highest 2% from about 3.7 on). For the sample, the highest values were picked, then their nearest neighbours and some sequences at random.

T1: UNK ZnF1-3 (human, UniProt Q9C0B0 31-174)
T1 sequence: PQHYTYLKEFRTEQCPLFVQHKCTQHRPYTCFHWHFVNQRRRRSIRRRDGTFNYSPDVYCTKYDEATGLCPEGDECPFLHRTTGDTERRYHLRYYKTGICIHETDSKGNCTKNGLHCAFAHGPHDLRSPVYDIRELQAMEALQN

B1: chr17:65337090:65337091:-_ENSG00000197170_ENST00000584008|hu_mus|FALSE|FALSE (ssRNA)
RNA: GGGAGUUCUACAGUCCGACGAUCCCAGUCAUUUAAUAAAUUAUUUGGAUCCUUGGGUCUCUGGAAGUUGAUGACUCCAGCCAACCUGUCUACUUUAGCAAAGAUGGUCUUGUUAACGACUAGAUUCGAGAGGAAAGCCUCUGACAACAGAGGAUUGAGCAUCA
B2: chr12:35831226:35831227:+_ENSMUSG00000020590_ENSMUST00000048519|mus_mus|motif|central (ssRNA)
RNA: GGGAGUUCUACAGUCCGACGAUCUCAGCAGAAGACAUAUAGCCUCUUUGUGUCUAUGUUCAUCUGUGCAACAAGUGCACGGAAUAGAAUAAUUUUAUUAACCAGAGAAUACUGUACUCUACUCAUCGGUUAAACACUCUACACCAACAGAGGAUUGAGCAUCA
B3: chr9:91093546:91093547:+_ENSG00000106723_ENST00000375859|hu_mus|FALSE|FALSE (ssRNA)
RNA: GGGAGUUCUACAGUCCGACGAUCUACAUCAUAAUUAUAAAAAUUACUUACAGAAUUAACAGUUGUACUGUGUAUACUUCUAAAUGCAGAGAACAGGGAACCGUCUACACGUUGUAUAAAAUAAAAUUAAAAUUAAAAAUGAAUCAACAGAGGAUUGAGCAUCA
B4: chr9:91093546:91093547:+_ENSG00000106723_ENST00000375859|hu_mus|motif|central (ssRNA)
RNA: B3 RNA with U80G, A81G
B5: chr1:10024197:10024198:-_ENSMUSG00000025917_ENSMUST00000027050|mus_mus|FALSE|FALSE (ssRNA)
RNA: GGGAGUUCUACAGUCCGACGAUCCAGCAUCUGUGUACUAACAUCAAUCCCGGAGAGCCAGCAGCCAUAACCAGGGUGGCUAUGAUACCAACCGAUUGCAUUCUCAAGGCGGCCAACCUGUUUGGCAUUUUCUAUGUAUGCAGCCAACAGAGGAUUGAGCAUCA
B6: chr1:225700702:225700703:-_ENSG00000154380_ENST00000366843|hu_hu|motif|central (ssRNA)
RNA: GGGAGUUCUACAGUCCGACGAUCACCAAUAGCAUUCCCUCCACUUGGGAAAGAGGUAUCCUCCAUCCGUGACACUUUCCGGAGUUUUGCUCCGGCAAUUGCAGCUGCAAGUCCAGUUAAAGGGCGAUUGUCUUCUGACAUGGACAACAGAGGAUUGAGCAUCA
B7: chr14:78183846:78183847:+_ENSG00000119705_ENST00000557342|hu_hu|hu_hu_hu_mus_False|58_98 (ssRNA)
RNA: GGGAGUUCUACAGUCCGACGAUCUCUCAGAAAUCUUUCUUUCUUUUAUGUUUGAGCUCCGUGCAAAGCCUUUGCUCUUCUAGUGUGAACGUGGAUCUAUGGGAGGGAAAGCACUGUCAGAAAAGGUAAUUUUUUUUUUAAAGACAACAGAGGAUUGAGCAUCA
B8: chr6:21597833:21597834:+_ENSG00000124766_ENST00000244745|hu_mus|FALSE|FALSE (ssRNA)
RNA: GGGAGUUCUACAGUCCGACGAUCAAAGUUAAAACUCUAGCCCUUCAGUGAAGGAGACGUAAAAUGGCGUGGGUAACAACACUAGAAAAAAAAAAAAAACGAAGAAAAAGAAAGAAAAUAAAAAAGAAGAUAAAGAAACGAGGUCAACAGAGGAUUGAGCAUCA
B9: chr6:21597833:21597834:+_ENSG00000124766_ENST00000244745|hu_mus|motif|central (ssRNA)
RNA: B8 RNA with U82G, A83G
B10: chr17:32491106:32491107:-_ENSMUSG00000024050_ENSMUST00000163107|mus_hu|FALSE|FALSE (ssRNA)
RNA: GGGAGUUCUACAGUCCGACGAUCAUCGAUAACCAAAAUGUGGCCACUGAAAAAAGUUAAAAGGUCAAUCAGCUCCUGGCUUCUAGCUGGCCCAGGAUUGCAAAAUAAAAAGAUCCACGUUCCUUAUUCUCUACACAAAACGCGCAACAGAGGAUUGAGCAUCA
B11: chr1:100342015:100342016:+_ENSG00000162688_ENST00000361915|hu_hu|motif|central (ssRNA)
RNA: GGGAGUUCUACAGUCCGACGAUCAGAUUCUUCCAUGGAGAAGUCUAUCUCUUCAAAUGGGAAAGUAAAAUACCUGGUAACGGAAGGAUGCUUUCUAGUGACAGGUCCUAGUUUUGGACCAUGGCCAGCCAGUCGUUCAUAAAACAACAGAGGAUUGAGCAUCA
B12: chr2:48026839:48026840:+_ENSG00000116062_ENST00000540021|hu_hu|hu_hu_hu_mus_False|28_88 (ssRNA)
RNA: GGGAGUUCUACAGUCCGACGAUCAUAGUGAGCCACUAGCGUCCUAAAUCUCGAACAGUGGCGGUCAUCCGAAAACUGGCCGAUGAAAAACUUGCCCAGUGAAGUGUCAACAAAGCAAACACCAUACACACGAGUGUGACCAGACAACAGAGGAUUGAGCAUCA
B13: 75522086_75522670_732_CDS_ENSMUSG00000026213_ENSMUST00000113553|mouse|control|control (ssRNA)
RNA: GGGAGUUCUACAGUCCGACGAUCCAGGAGACGCAGGGAGCUGUCUAAGCUCCUGAGCGCAUUGUAGCUGAAGUCGGCAGAAAGCAAGGCUAGCCAGGGGAGGGCAGAGCAGAGAUCCCCACCACAGGCUGACAAGAGCUCCUCCAACAGAGGAUUGAGCAUCA
B14: chr1:244855233:244855234:+_ENSG00000121644_ENST00000302550|hu_mus|hu_hu_hu_mus_True|28_88 (ssRNA)
RNA: GGGAGUUCUACAGUCCGACGAUCCAUCAGAUGGUAGGCGUUGCCCUUGUAUUCUUUCCCCAGUUCUUCUACAAUUUUCUCUAUAUCAUCUUCUAGAAAGUCCGUACUCCCUAAAACAACAGCUUCUUUAAAUUUAAAUGUUUCCAACAGAGGAUUGAGCAUCA

molecular target: T1, UNK ZnF1-3; assay: nsRBNS (natural sequence RNA bind-n-seq); RBNS binding buffer (assumed for nsRBNS): 25 mM Tris pH 7.5, 150 mM KCl, 3 mM MgCl2, 0.01% Triton X-100, 500 ug/ml BSA, 20 U/ml SUPERase-In, 4 C; UNK is unkempt and MSI1 is Musashi-1; names of the RNAs are library labels; protein concentration not given here; high values mean tight binding

Binder	binding signal [enrichment R]
B1	1.07
B2	0.463
B3	7.07
B4	4.68
B5	1.5
B6	0.794
B7	1.14
B8	7.3
B9	5.74
B10	1.24
B11	0.918
B12	1.25
B13	1.21
B14	1.19
